Reference: PubChem BioAssay AID624297 (National Center for Advancing Translational Sciences (NCATS), 2012)
In all, about 340,000 compounds went through this assay and about 6,200 (1.8%) were called active. Roughly 10% stayed inconclusive and do not appear here. The call rests on the fitted dose curve; in most records, active means well fitted activation curve with a large enough effect; inconclusive means small, poorly fitted or top-dose-only effect; inactive means no such curve, though single readings can be large or run the other way. Only a selection was taken, and actives are over-represented in it overall.

Assay: A quantitative high throughput screen for small molecules that induce DNA re-replication in SW480 colon adenocarcinoma cells. Further: nearly all actives have a fitted effect of over 55% in size. On re-replication activation: % of control where 0% means no effect.
Conditions: Hoechst DNA content imaging, 48 h; series mostly up to 46.1 µM
Summary of the method: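 First, 250 cells per well were seeded. Next, compound or vehicle (23 nL) was pinned in, plates sat 48 hr at 37 C. Finally Hoechst was added for 40 min before fluorescence scanning.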
Potency means the concentration at half of the fitted maximal effect.

Potency, inactive:
Cc1ccc(CN2CCC(n3nccc3NC(=O)CCCc3ccccc3)CC2)o1
Cc1ccc(SCc2c(C(=O)N/N=C/c3cccnc3)nnn2-c2nonc2N)cc1
CC1CN(Cc2ccccc2)C(=S)NC1=O (configuration not stated)
COc1ccc(CNC(=O)CN2C(=O)c3ccccc3S2(=O)=O)cc1
Cc1ccc(S(=O)(=O)N2CCN(C(=O)COC(=O)CNC(=O)c3ccc(C(C)(C)C)cc3)CC2)c(C)c1
O=C(COc1ccc([N+](=O)[O-])cc1Cl)Nc1ccc2[nH]c(=O)[nH]c2c1
O=C(COC(=O)c1ccccc1O)NCc1ccco1
CCOC(=O)c1c(S(=O)(=O)Nc2ccc(CN3CCC(C)CC3)cc2)c(C)n(C)c1C
COc1ccc(C(CNC(=O)COc2ccccc2OC)N2CCCCC2)cc1 (configuration not stated)
Cc1nn(-c2ccc(F)cc2)c(Cl)c1/C=C(/CCC(=O)O)c1nc2ccccc2s1
CCCn1c(=O)c(-c2ccccc2)c(O)c2ccccc21
O=C(O)C(=Cc1ccccc1[N+](=O)[O-])c1ccccc1
CCOc1ccc(C2C(C(=O)NC)=C(C)Nc3nc4ccccc4n32)cc1OC (configuration not stated)
Nc1cc2c(cc1Br)-c1ccc(F)cc1C2=O
O=C(NCCC1CCCCN1S(=O)(=O)c1ccccc1)C(=O)NCC1CCCO1 (configuration not stated)
CCN(c1ccccc1)S(=O)(=O)c1ccc(C(=O)Nc2nccs2)cc1
COc1ccc(C(=O)COC(=O)c2c(C)noc2C)cc1Cl
COC(=O)C1CCN(C(=O)COC(=O)c2cc(S(=O)(=O)N3CCOCC3)ccc2C)CC1
CC(=O)Nc1ccc(C(=O)Nc2cc(S(=O)(=O)N3CCOCC3)ccc2N2CCOCC2)cc1
CCOC(=O)c1cccc(NS(=O)(=O)c2c(C(=O)N3CCCCCC3)c(C)n(C)c2C)c1
C#CCOCCOCCOCCNc1nc(N2CCN(C(=O)C([C@@H](C)O)n3cc([C@@H](N)CCCCN)nn3)CC2)nc(N2CCN(C(=O)[C@H](CCCCN)n3cc(CN)nn3)CC2)n1 (some centres not stated)
COc1ccc(C(=O)COC(=O)CN2C(=O)C3CC=CCC3C2=O)c(OC)c1 (configuration not stated)
Cc1ccc(CNC(=O)COC(=O)C2CCC2)cc1
CCOC(=O)C1=CN(Cc2ccc(Br)cc2)S(=O)(=O)N(C)C1C (configuration not stated)
Cc1cc(N2CCN(c3ccccc3)CC2)nc(N2CCOCC2)n1
Cc1ccccc1OC/C(O)=C(\C#N)c1nc2ccccc2[nH]1
Cc1ccc(S(=O)(=O)NC[C@H]2O[C@@H](n3cnc4c(N)ncnc43)[C@H](O)[C@@H]2O)s1
CCN([C@H](CO)C(C)C)S(=O)(=O)c1ccccc1Br
Cc1c(NC(=O)c2cccnc2)c(=O)n(-c2ccccc2)n1C
COc1ccc(C(CNC(=O)c2cc(S(=O)(=O)Nc3cccc(C)c3)ccc2C)N2CCCC2)cc1 (configuration not stated)
C=CCSc1nc(Cc2ccc(Cl)cc2)nc2ccccc12
COc1cc(/C=C2/SC(=S)N(Cc3ccccc3)C2=O)cc(OC)c1O
CCc1ccc(NC(=O)CSc2nc3ccccc3c(=O)n2CCN2CCOCC2)cc1
Cc1cc(NC(=O)C(C)SCC(=O)Nc2cccc(S(=O)(=O)N3CCCCCC3)c2)no1 (configuration not stated)
Cc1ccc(S(=O)(=O)N2CCCCC2)cc1NC(=O)CCNC(=O)c1ccccc1
Cc1cc(C(=O)N/N=C/c2ccc(N3CCOCC3)cc2)c(C)o1
COc1ccc(C(=O)N(C)Cc2ccc(OC)c(OC)c2OC)cc1S(=O)(=O)N1CCOCC1
C=CC[C@@H](CC(=O)N[C@@H](CO)Cc1ccccc1)C(=O)NCCOC(=O)[C@@H](CC=C)CC(=O)OC(C)(C)C
Cc1cccc(N(CC(=O)N=Nc2c(O)[nH]c3ccccc23)S(C)(=O)=O)c1C
O=C(c1cccc(S(=O)(=O)N2CCCCCC2)c1)N1CCN(Cc2ccccc2)CC1
CCCCOc1ccc(C(=O)NCC(=O)OCC(=O)c2c(N)n(C)c(=O)n(C)c2=O)cc1
Cc1ccc(S(=O)(=O)c2c(COC(=O)c3cccc(Cl)c3)c(-c3ccccc3)nn2C)cc1
CC(C)(C)OC(=O)C[C@H]1C/C=C\C[C@@H](CC(=O)N[C@H](CO)Cc2ccccc2)C(=O)NC[C@@H](c2ccccc2)OC1=O
CCOC(=O)C(C)n1cnc2c(nnn2-c2cccc(OC)c2)c1=O (configuration not stated)
O=c1[nH]c2c(c(=O)n1-c1ccccc1)CCO2
CC(C(=O)NC1CCS(=O)(=O)C1)N1C(=O)/C(=C/c2ccc(Cl)cc2)SC1=S (configuration not stated)
CCn1c(C(O)c2cc(OC)ccc2OC)nc2ccccc21 (configuration not stated)
COc1cccc(C(=O)NC(=O)Nc2nc(C)cc(C(F)(F)F)n2)c1
O=C1c2ccccc2C(=O)C1C(=O)C1CC1
COc1ccc(CCOC2OC(CO)C(OC(=O)/C=C/c3ccc(O)c(OC)c3)C(O[C@H]3O[C@@H](C)[C@H](O)[C@@H](O)[C@H]3O)C2O)cc1O (some centres not stated)
COc1cccc(OC)c1C(=O)Nc1sc2c(c1C(N)=O)CCCC2
CCS(=O)(=O)Nc1ccc(C2=NN(S(=O)(=O)c3ccc(F)cc3)C(c3ccco3)C2)cc1 (configuration not stated)
CC(OC(=O)c1c(F)cccc1F)C(=O)NCCC1=CCCCC1 (configuration not stated)
CCOC(=O)c1ccccc1NS(=O)(=O)c1c(C)nc2sccn2c1=O
Cc1ccc(COC(=O)CN2C(=O)NC3(CCCC3)C2=O)cc1
O=[N+]([O-])c1ccc(C=NN=Cc2ccc([N+](=O)[O-])cc2)cc1
CNc1nc(-c2ccccc2)cc(-c2ccccc2)n1
CC(C)(C)NS(=O)(=O)NC(=O)C1=C(N2CCCC2)COC1=O
Cn1ncc(Br)c1C(=O)NCc1cccs1
FC(F)(F)c1nnc2ccc(N3CCN(c4ccccc4)CC3)nn12
NC(=O)c1c(NC(=O)c2ccccc2)sc2c1CCCC2
O=C(CCC(=O)N1CCN(S(=O)(=O)c2ccc(Cl)cc2)CC1)NCc1cccc(C(F)(F)F)c1
NC(=O)C1(Nc2ccc([N+](=O)[O-])cc2)CCCC1
Cc1cccc(N2O[C@H]3C=CC2CCCC3)n1
Cc1nc2ccc(N)nc2nc1C
COc1ccc(Cn2c(=S)[nH]c3cc(C(=O)NCCCN4CCOCC4)ccc3c2=O)cc1
CCC(C)C1(C2CCCC2)NC(=O)NC1=O (configuration not stated)
O=C(NCCN1CCOCC1)c1ccc(/C=C2\Sc3ccccc3N(Cc3ccc(F)cc3)C2=O)cc1
Cc1ccc(C(=O)NCC(c2cccs2)N(C)C)cc1S(=O)(=O)N1CCOCC1 (configuration not stated)
CCOC(=O)c1c(C)c(C(=O)NCCc2ccc(S(N)(=O)=O)cc2)c(C)n1CC
CC(=O)Oc1ccc2c(c1)C(=O)c1ccccc1C2=O
COc1ccc(-c2c(C)cc3oc(=O)cc(-c4ccccc4)c3c2C)cc1F
CC(C)(C)OC(=O)C1=C(CO)CS[C@@H]2[C@H](NC(=O)Cc3ccccc3)C(=O)N12
Cc1ccccc1C1CC(c2cccs2)=NN1S(C)(=O)=O (configuration not stated)
CC1(C)CC(=O)C=C(Nc2ccccc2)C1
CC(Sc1nncn1C)C(=O)NCCC1=CCCCC1 (configuration not stated)

Potency, active:
CC(=O)Nc1ccc(Nc2nc3c(S(=O)(=O)c4ccc(C)c(C)c4)nnn3c3ccccc23)cc1 18.4 µM
CCC(=O)Nc1sc(C(=O)Nc2ccccc2)c(C)c1C(=O)OC 20.6 µM
CCN(CC)C(=O)c1sc2nc(-c3ccccc3)ccc2c1N 20.6 µM
C=CCN(CC=C)S(=O)(=O)c1ccc(C(=O)Nc2sc3c(c2C(N)=O)CCCCC3)cc1 9.2 µM
Cc1cc(C)nc(NC(=O)Nc2ccccc2C(F)(F)F)n1 16.4 µM
C=C1c2cccc(OC)c2O[C@H](C(=O)OCC)[C@@H]1CCCCCC 20.6 µM
O=C(NCc1ccc2c(c1)OCO2)c1cc([N+](=O)[O-])ccc1N1CCOCC1 7.31 µM
CN(C)c1nc(Nc2ccc(Cl)c(Cl)c2)nc(N(C)C)n1 23.1 µM
O=C(c1[nH]ncc1-c1ccc(Cl)cc1)C1CO1 (configuration not stated) 16.4 µM
Cc1cc(N/N=C\c2ccc(Br)cc2)nc(-n2nc(C)cc2C)n1 8.2 µM
CCn1nc(NC(=O)c2ccco2)c2cc3ccc(C)cc3nc21 9.2 µM
CCOC(=O)N1CCN(C(=O)c2ccccc2N(Cc2ccccc2)S(=O)(=O)c2ccc(OC)cc2)CC1 14.6 µM
CCOC(=O)CSC1=C(C#N)C(c2sccc2C)CC(=O)N1 (configuration not stated) 5.01 µM
O=C1OCCN1C(=O)[C@H]1[C@H](c2ccc(F)cc2)C(c2ccccc2)=NN1c1ccc(Br)cc1 9.2 µM
CC(CN1CCCCC1)c1ccccc1 (configuration not stated) 5.8 µM
C=CCN(CC=C)S(=O)(=O)c1ccc(C(=O)Nc2nc3c(s2)CCc2ccccc2-3)cc1 14.6 µM
CCCn1nc(NC(=O)C(C)C)c2cc3cc(OC)ccc3nc21 9.2 µM
O=c1oc2ccccc2cc1-c1cn(-c2ccccc2)c(=S)[nH]1 9.2 µM

re-replication activation, inactive:
COc1cc2c(-c3ccc4c(c3)OCO4)c(-c3ccsc3)oc(=O)c2cc1OC -0.829% [at 9.22 µM]
CCOc1cc2c(cc1OCC)C(C(=O)O)C(c1ccc(OC)c(O)c1)N(C)C2=O (configuration not stated) -13.5% [at 9.22 µM]
CN(C(=O)c1ccc(NC(=O)Cc2cccc(NC(=O)C3CCN(C(=O)c4ccccc4)CC3)c2)cc1)C1CC1 -22.3% [at 9.22 µM]
